Shown are actives, neighbours in structure and some others; about 2.9% of the full set was active somewhere.
PLC-beta3 inh: PLC-beta3 (human) inhibition, primary screen | inhibition, % at 12.2 µM | Q01970 | Purified PLC-beta3, fluorogenic substrate, fluorescence | 0.18% of 370,000 active; in the data active = inhibition above about 11%;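 note: 0% = median of compound wells on plate and 100% = full blocker control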
ADAM17 inh: inhibits human ADAM17; AID 720648; recombinant ADAM17, EDANS/DABCYL FRET peptide cleavage; inhibition, % at 6.95 µM; 0.83% of 370,000 active; P78536;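 active = inhibition above the mean of compounds lying between control limits plus 3 SD, set per campaign, cut at about 8.5% in these data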;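 note: 0% = DMSO-only wells as the low control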
PLCg1 inh: blocks human PLC-gamma1 enzyme activity. P19174. purified PLC-gamma1, fluorogenic substrate, fluorescence. inhibition, % at 12.2 µM. 0.84% of 370,000 active
Target sequence (P19174 whole entry, looked up): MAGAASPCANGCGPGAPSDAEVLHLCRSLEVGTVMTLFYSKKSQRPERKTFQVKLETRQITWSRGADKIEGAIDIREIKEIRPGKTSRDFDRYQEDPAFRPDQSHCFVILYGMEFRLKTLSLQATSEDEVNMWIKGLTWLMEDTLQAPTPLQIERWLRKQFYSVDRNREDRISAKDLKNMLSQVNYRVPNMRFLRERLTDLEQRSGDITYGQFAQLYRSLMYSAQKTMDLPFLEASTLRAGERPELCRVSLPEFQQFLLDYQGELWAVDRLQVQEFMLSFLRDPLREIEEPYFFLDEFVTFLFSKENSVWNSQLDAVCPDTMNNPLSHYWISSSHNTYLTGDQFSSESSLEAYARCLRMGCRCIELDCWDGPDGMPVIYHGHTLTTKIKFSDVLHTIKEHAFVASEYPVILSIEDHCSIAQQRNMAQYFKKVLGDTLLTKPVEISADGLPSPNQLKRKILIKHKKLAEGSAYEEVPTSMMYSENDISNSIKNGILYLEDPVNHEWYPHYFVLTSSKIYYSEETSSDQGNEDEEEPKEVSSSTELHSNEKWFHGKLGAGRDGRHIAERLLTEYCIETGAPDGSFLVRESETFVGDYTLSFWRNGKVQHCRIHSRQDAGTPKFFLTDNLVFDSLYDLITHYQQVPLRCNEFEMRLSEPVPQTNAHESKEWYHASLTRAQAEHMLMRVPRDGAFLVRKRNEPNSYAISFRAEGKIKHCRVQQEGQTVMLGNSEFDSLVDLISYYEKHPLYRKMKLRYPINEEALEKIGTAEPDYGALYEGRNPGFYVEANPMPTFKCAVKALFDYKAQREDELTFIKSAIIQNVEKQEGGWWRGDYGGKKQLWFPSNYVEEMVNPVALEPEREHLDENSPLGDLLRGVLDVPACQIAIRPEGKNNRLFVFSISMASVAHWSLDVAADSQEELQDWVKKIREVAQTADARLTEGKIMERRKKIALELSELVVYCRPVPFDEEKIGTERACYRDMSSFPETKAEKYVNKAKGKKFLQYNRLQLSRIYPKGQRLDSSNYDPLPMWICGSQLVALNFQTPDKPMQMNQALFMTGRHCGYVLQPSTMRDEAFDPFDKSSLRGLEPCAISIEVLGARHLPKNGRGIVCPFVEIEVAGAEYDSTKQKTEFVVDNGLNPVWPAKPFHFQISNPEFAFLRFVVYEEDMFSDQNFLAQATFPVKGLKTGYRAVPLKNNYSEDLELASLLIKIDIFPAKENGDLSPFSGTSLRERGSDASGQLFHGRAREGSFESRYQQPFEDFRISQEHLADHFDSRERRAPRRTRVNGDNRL
KLK7 zymogen act: activators of human kallikrein-7 zymogen; activation, % at 7 µM; P49862; 0.9% of 370,000 active; purified proKLK7, EDANS-DABCYL substrate fluorescence; 100% is mature enzyme control, 0% vehicle;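 active = activation above the mean of all tested compounds plus 3 SD, computed per campaign excluding outliers beyond control limits, cut at about 13% in these data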
ADAM10 inh: ADAM10 inhibition, QFRET primary screen; 0.62% of 370,000 active; recombinant ADAM10, EDANS/DABCYL FRET peptide cleavage, 3 h; inhibition, % at 7 µM;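 active = inhibition above a per-campaign cutoff equal to the mean of compounds falling between control-based bounds plus 3 SD, cut at about 20% in these data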;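 note: 0% = DMSO wells while the 100% control is not disclosed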
PLCgamma1 ctr: counter-screen for PLC-beta3 inhibitors: inhibitors of human PLC-gamma1. shares compounds with PLCg1 inh. purified PLC-gamma1, fluorogenic substrate, fluorescence. inhibition, % at 12.3 µM. 3.1% of 3,300 active. AID 743258
PLCbeta3 conf: human PLC-beta3 inhibition, confirmation. shares compounds with PLCg1 inh. purified PLC-beta3, fluorogenic substrate fluorescence. inhibition, % at 12.3 µM. 1% of 3,300 active. AID 743261; in the data active = inhibition above about 11%
* hit, by the source's call; i = inactive; nt = not tested or not shown. Cut-off read from the data, not from the text of the source, unless noted: active = inhibition above about 9.5%; inactive = the rest.

SMILES	PLC-beta3 inh	ADAM17 inh	PLCg1 inh	KLK7 zymogen act	ADAM10 inh	PLCgamma1 ctr	PLCbeta3 conf
NC1=NC[C@H](Cc2ccc(O)cc2)N1CCc1cc(C(F)(F)F)cc(C(F)(F)F)c1	-2.7	-3.8	10.3*	-0.1	7.5	-8.1	-3.4
CC(C)NC(=O)C1(C)CCCN1Cc1ccccc1C#N (stereo not drawn)	8.4	4.5	10.9*	-0.6	8.9	-6.1	-2.4
COC(=O)c1cn(C)c2ccc(S(=O)(=O)N(C)C3CCCCC3)cc2c1=O	7.9	3.7	10.9*	-0.5	-4.1	0.8	1.9
CCCCc1cc(=O)oc2cc(OCC(=O)NCCN3CCOCC3)ccc12	-8.0	-7.0	1.8	0.1	-41.7	nt	nt
O=C(Nc1nc2n(n1)C(c1ccccc1)C=C(c1ccccc1)N2)c1ccco1 (stereo not drawn)	i	-109.8	i	-4.6	-321.2	nt	nt
COc1ccc(CCNC(=O)C(=O)NN=C2CCCCCCC2)cc1OC	-5.5	-3.6	-0.5	1.2	3.4	nt	nt
Cc1ccc(F)cc1NC(=O)CCOc1ccccc1	11.2*	4.1	10.6*	0.2	0.5	4.7	4.3
CSCC[C@H](NC(=O)c1nn(C)c(=O)c2ccccc12)c1nc2ccccc2[nH]1	0.9	2.7	12.6*	0.0	-1.8	-9.1	-6.1
CC(/C=C/c1cccc([N+](=O)[O-])c1)=N\NC(=O)c1ccncc1	0.9	-3.8	13.1*	-0.5	-16.7	2.7	3.7
CCOc1ccc2[nH]c(=O)c(CN(CCCN3CCOCC3)Cc3nnnn3Cc3ccc(OC)cc3)cc2c1	-22.7	-48.5	-17.1	0.1	-137.0	nt	nt
O=C(O)c1ccccc1NS(=O)(=O)c1ccc2c3c(cccc13)C(=O)N2	-18.4	-4.2	-12.8	-0.2	-7.6	nt	nt
CCN(CC)S(=O)(=O)c1ccc2c(c1)c(=O)c(C(=O)NCc1cccs1)cn2C	3.8	2.9	9.6*	-0.1	15.3	-4.3	-5.4
COc1cccc(-c2cc(C(=O)Nc3ccncc3)c3ccccc3n2)c1	-61.6	-2.1	-41.5	0.9	-2.9	nt	nt
CCCC(=O)Nc1ccc2c(c1)c1ccccc1n2CC	-1.6	-2.1	-1.8	0.0	-21.0	nt	nt
NC(=O)CC(NC(=O)Cc1cccc2ccccc12)c1ccc(N2CCCCCC2)c([N+](=O)[O-])c1 (stereo not drawn)	13.2*	2.8	13.5*	-0.2	12.0	10.1*	-3.2
CCCCC(=O)Nc1ccc(C)c(O)c1	11.0*	4.0	9.6*	0.5	9.2	1.4	2.1
O=C(NC1CCCCN(Cc2cccc(Cl)c2)C1=O)c1ccc(-c2ccccc2)cc1 (stereo not drawn)	1.2	-0.3	0.4	0.8	-0.2	nt	nt
O=C(c1cc(C2CC2)on1)N(C1CCCCC1)C1CCOCC1	-3.7	-7.3	-2.0	0.6	-7.1	nt	nt
COc1ccc(/C=C2\CC3(OC(=O)C4CCCC4)CCCN2C3)cc1 (stereo not drawn)	-3.5	1.5	0.3	0.7	-9.1	nt	nt
CCCCC(=O)Nc1cc(NC(=O)CCCC)cc(C(=O)O)c1	5.7	6.2	15.1*	0.4	7.9	-5.2	0.2
COC(=O)[C@]12C[C@H](CC(=O)N3CCN(C(=O)c4ccco4)CC3)C(=O)N(Cc3ccco3)C1=C[C@H](C(C)(C)C)O[C@@H]2C	-0.8	-1.9	-0.2	0.1	-1.2	nt	nt
COC(=O)[C@@H]1CC[C@@](C)(c2ccc(OC)cc2)C1(C)C	8.4	5.5	14.1*	-0.1	-0.5	-5.9	-2.3
CCN(CC)CCCNC(=O)c1cn(C(C)c2ccccc2)nn1 (stereo not drawn)	0.5	5.1	-2.6	0.1	-8.9	nt	nt
Oc1ccc(N=Nc2ccccc2-c2nn[nH]n2)c(O)c1	2.6	2.0	12.0*	-0.2	13.5	7.1	2.8
CC1CCCCC1NC(=O)CN1c2cccc3cccc(c23)S1(=O)=O (stereo not drawn)	-160.5	-35.1	-148.5	8.3	-139.8	nt	nt
SMILES	PLC-beta3 inh	ADAM17 inh	PLCg1 inh	KLK7 zymogen act	ADAM10 inh	PLCgamma1 ctr	PLCbeta3 conf
COC(=O)c1cccc(Cn2ccc3ccc(-c4ccc5ccn(C(=O)c6ccccc6OC)c5c4)cc32)c1	-104.0	-2.6	-64.7	-7.2	-51.6	nt	nt
N#CC1(NC(=O)CSc2nc3ccccc3s2)CCCCC1	4.5	5.2	11.6*	0.2	6.4	-1.9	4.8
COC(=O)[C@]12C[C@H](CC(=O)NCc3ccccc3)C(=O)N(Cc3cccc4ccccc34)C1=C[C@H](C(C)(C)C)O[C@@H]2C	0.5	7.6	5.6	-0.1	16.2	nt	nt
Cc1ccc(CN2[C@@H](CC3CCCCC3)COCCS2(=O)=O)cc1	1.0	-3.3	2.2	0.0	-1.9	nt	nt
CC1(C(=O)NCc2ccco2)Cc2c(-c3cccc(C(N)=O)c3)ccnc2O1 (stereo not drawn)	5.9	-1.3	2.0	0.4	1.1	nt	nt
CC(C)(C)c1ccc2c(c1)OC(C(=O)N/N=C/c1ccc[nH]1)CO2 (stereo not drawn)	6.7	0.5	5.0	nt	4.6	nt	nt
CNc1cncc(-c2cc(C)c(O)c(C)c2)n1	-43.3	-46.8	-34.0	1.8	-186.3	nt	nt
CCOc1ccccc1NC(=S)N(CCCN1CCOCC1)Cc1cn(C)c2ccccc12	-4.3	6.8	13.5*	0.2	-12.1	-2.4	2.3
CCNC(=S)N/N=C/c1ccc(OCC(=O)Nc2ccc(OC)cc2)c(OC)c1	16.7*	6.9	15.6*	-1.4	0.7	5.3	-0.8
CCCNC(=O)NC(C(=O)OC)C12CC3CC(CC(C3)C1)C2 (stereo not drawn)	6.0	1.2	10.9*	-0.6	3.5	0.1	0.5
CCNCc1cc(OCC)c(OCC(=O)NCCc2ccccc2)cc1Cl	-4.8	5.3	11.9*	-0.8	13.7	-7.7	-1.5
CC1(CC(=O)N/N=C/c2cc([N+](=O)[O-])c(O)cc2O)OCCO1	3.5	3.2	9.6*	-0.5	6.3	13.0*	1.4
Cc1cccc(Cl)c1NC(=S)NN	-3.9	-6.9	-1.4	-0.8	-0.9	nt	nt
Cc1ccccc1C(=O)N1CCC(C(=O)NC2CCCCCC2)CC1	-9.0	-4.8	-2.4	-0.9	4.2	nt	nt
COc1ccc(CN(C)C(=O)C2CCCN(c3nc4ccccc4o3)C2)cc1 (stereo not drawn)	-2.3	2.5	-0.7	0.1	2.6	nt	nt
O=C(CNC(=O)c1ccc(Cl)cc1Cl)OCc1ccccc1	0.8	-1.4	3.5	0.0	-10.2	nt	nt
CCCCCCCCCCOC(=O)Cn1c(COc2ccccc2)[n+](C)c2ccccc21	-0.3	5.5	9.5*	0.2	13.8	-5.0	-5.3
CC(C)c1ccccc1NC(=O)[C@@H]1CCCN1S(=O)(=O)c1cccc2cccnc12	1.9	-0.5	3.0	nt	3.3	nt	nt
O=C(N[C@@H](Cc1c[nH]c2ccccc12)C(=O)O)c1ccc(Cl)cc1	-3.7	2.6	6.1	0.8	-4.4	nt	nt
COc1cc(CNn2cn[nH]c2=S)cc(Cl)c1OCc1ccc(F)cc1	3.6	-0.7	0.7	0.0	10.8	nt	nt
Oc1ccc(C[C@@H]2CNC(=S)N2CCc2cc(C(F)(F)F)cc(C(F)(F)F)c2)cc1	-0.4	1.3	-2.5	0.1	9.9	nt	nt
N#Cc1ccccc1NC(=O)c1ccccc1OCC(=O)Nc1ccc2c(c1)oc1ccccc12	-2.8	-0.1	-1.6	0.3	-5.7	nt	nt
